In the supplement of paper PMC10849652:
About 8,800 targets were measured; listed, in parts, are those with a hit and a random draw of the rest. About 0.5% of all pairs of compound and target were hits.

What was measured:
Assay in all cases: log2 fold change, soluble protein after heating vs DMSO (PISA); higher = thermal stabilisation; K562 lysate, 10 uM; active = over 0.2 and 3.5 SD of the protein, either way, in both replicates (recomputed)
[1] = compound: NCC(=O)Nc1ccc(-n2nc(C(F)(F)F)cc2-c2ccc3c(ccc4ccccc43)c2)cc1
In short: (§1)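 K562 pellets were dounce-homogenised in PBS pH 7.4 containing 1 mM MgCl2, and the crude extract, at 1 mg/mL protein, was exposed to 10 μM compound for 30 min. Aliquots were heated for 3 min across 48°C-58°C, pooled, brought to 0.5% NP-40 at 4°C and spun at 21,000xg for 90 min, with the supernatant taken as soluble protein. TMTpro 16plex LC-MS/MS with equalised channel sums quantified that protein. Values are log-two fold changes in thermal stability relative to solvent controls, taken from duplicates.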

vorinostat = compound: O=C(CCCCCCC(=O)Nc1ccccc1)NO [vorinostat]
In short: as §1

silmitasertib = compound: O=C(O)c1ccc2c(c1)nc(Nc1cccc(Cl)c1)c1ccncc12 [silmitasertib]
In short: as §1

[2] = compound: O=C1NC(=O)C(c2cnc3ccccn23)=C1c1cn2c3c(cc(F)cc13)CN(C(=O)N1CCCCC1)CC2
In short: as §1

entospletinib = compound: c1cn2cc(-c3ccc4cn[nH]c4c3)nc(Nc3ccc(N4CCOCC4)cc3)c2n1 [entospletinib]
In short: as §1

Measured: log2 fold change

LIG3 (UniProt P49916)
inactive: [1] -0.061 | silmitasertib 0.018 | [2] -0.012 | entospletinib -0.004
active: vorinostat -0.411

MRPL15 (UniProt Q9P015)
inactive: [1] 0.068 | vorinostat 0.137 | silmitasertib -0.071 | [2] -0.02 | entospletinib -0.061

MEX3A (UniProt A1L020)
inactive: [1] -0.106

KNL1 (UniProt Q8NG31)
active: vorinostat -0.254
inactive: [1] 0.022 | silmitasertib -0.003 | [2] -0.009 | entospletinib -0.011

MPZL1 (UniProt O95297)
inactive: [1] -0.059 | vorinostat 0.022 | silmitasertib -0.004 | [2] 0.021 | entospletinib 0.017

KPNA2 (UniProt P52292)
inactive: [1] -0.014 | silmitasertib 0.018 | [2] 0.009 | entospletinib 0.019
active: vorinostat -0.376

KLHL12 isoform 2 (UniProt Q53G59)
inactive: [1] 0.135 | vorinostat -0.108 | silmitasertib 0.024 | [2] 0.003

MRPL12 (UniProt P52815)
inactive: [1] -0.07 | vorinostat 0.116 | silmitasertib -0.023 | [2] 0 | entospletinib -0.152

LYAR (UniProt Q9NX58)
inactive: [1] 0.011 | vorinostat 0.109 | silmitasertib 0.005 | [2] 0.001 | entospletinib 0.014

LYRM4 (UniProt Q9HD34)
UniProt Q9HD34, sequence (Q9HD34 whole entry, looked up): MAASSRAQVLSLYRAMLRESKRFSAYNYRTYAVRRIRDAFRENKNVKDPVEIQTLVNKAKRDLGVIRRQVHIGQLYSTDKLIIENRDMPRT
inactive: [1] 0.01 | vorinostat 0.119 | silmitasertib -0.019 | [2] 0.023 | entospletinib 0.007

MARK2 (UniProt E9PC69)
active: silmitasertib 0.486
inactive: [1] 0.026 | vorinostat -0.167 | [2] 0.006 | entospletinib 0.153

MICB, A0A140T979
inactive: [1] 0.068 | vorinostat 0.196 | silmitasertib -0.121 | [2] 0.021 | entospletinib 0.35

MRPL19 (UniProt P49406)
inactive: [1] 0 | silmitasertib 0.012 | [2] 0.027 | entospletinib -0.054
active: vorinostat -0.311

MRPL35 (UniProt Q9NZE8)
inactive: [1] -0.229 | vorinostat -0.159 | silmitasertib 0.04 | [2] 0.013

LBR (UniProt Q14739)
inactive: [1] -0.121 | vorinostat 0.17 | silmitasertib -0.001 | [2] -0.076 | entospletinib -0.009

MAP3K4 (UniProt Q9Y6R4)
inactive: [1] -0.025 | silmitasertib 0.229 | [2] -0.025 | entospletinib -0.045
active: vorinostat -0.524

MDM2 isoform 11 (UniProt Q00987)
UniProt Q00987, sequence (Q00987 whole entry, looked up): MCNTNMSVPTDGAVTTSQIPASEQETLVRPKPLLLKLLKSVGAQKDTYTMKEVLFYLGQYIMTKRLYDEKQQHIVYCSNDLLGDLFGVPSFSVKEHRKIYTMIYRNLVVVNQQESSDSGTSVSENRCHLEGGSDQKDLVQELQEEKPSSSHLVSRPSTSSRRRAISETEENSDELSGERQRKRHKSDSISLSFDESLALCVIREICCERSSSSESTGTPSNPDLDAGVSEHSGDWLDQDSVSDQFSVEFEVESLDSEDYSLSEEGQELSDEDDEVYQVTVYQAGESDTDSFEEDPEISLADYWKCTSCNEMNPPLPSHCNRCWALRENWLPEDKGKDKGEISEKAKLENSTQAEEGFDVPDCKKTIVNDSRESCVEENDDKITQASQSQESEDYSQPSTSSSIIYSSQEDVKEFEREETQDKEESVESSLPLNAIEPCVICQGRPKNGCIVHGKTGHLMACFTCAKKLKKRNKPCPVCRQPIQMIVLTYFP
inactive: [1] -0.137 | vorinostat -0.062 | silmitasertib 0 | [2] -0.039

MLST8 (UniProt Q9BVC4)
inactive: [1] 0.006 | silmitasertib 0.104 | [2] 0.046 | entospletinib 0.043
active: vorinostat -0.357

MBOAT2 (UniProt Q6ZWT7)
inactive: [1] -0.017 | vorinostat 0.13 | silmitasertib 0.024 | [2] 0.005 | entospletinib -0.092

LYSMD3 (UniProt Q7Z3D4)
inactive: [1] 0.01 | vorinostat 0.095 | silmitasertib -0.022 | [2] -0.029 | entospletinib 0.028

MGST3 (UniProt O14880)
UniProt O14880, sequence (O14880 whole entry, looked up): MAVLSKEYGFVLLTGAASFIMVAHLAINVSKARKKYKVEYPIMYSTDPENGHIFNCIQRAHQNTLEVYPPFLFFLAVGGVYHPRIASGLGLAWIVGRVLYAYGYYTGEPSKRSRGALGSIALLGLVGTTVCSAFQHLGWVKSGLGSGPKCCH
inactive: [1] -0.025 | vorinostat 0.128 | silmitasertib 0 | [2] 0.033 | entospletinib 0.041

MPP5 (UniProt Q8N3R9)
inactive: [1] 0.015 | vorinostat 0.016 | silmitasertib -0.1 | [2] 0 | entospletinib 0.013

L3HYPDH (UniProt Q96EM0)
inactive: [1] 0.023 | silmitasertib 0 | [2] -0.02 | entospletinib -0.005
active: vorinostat -0.31

MAP2K1 (UniProt Q02750)
inactive: [1] -0.005 | vorinostat -0.116 | silmitasertib 0.108 | [2] 0.006 | entospletinib 0.03

MGAT5 (UniProt Q09328)
inactive: [1] 0.054 | vorinostat 0.139 | silmitasertib -0.014 | [2] 0.013 | entospletinib 0.063

MAD2L2 (UniProt Q9UI95)
inactive: [1] 0.075 | silmitasertib -0.006 | [2] -0.02 | entospletinib 0.017
active: vorinostat -0.348

MCMBP (UniProt Q9BTE3)
UniProt Q9BTE3, sequence (Q9BTE3 whole entry, looked up): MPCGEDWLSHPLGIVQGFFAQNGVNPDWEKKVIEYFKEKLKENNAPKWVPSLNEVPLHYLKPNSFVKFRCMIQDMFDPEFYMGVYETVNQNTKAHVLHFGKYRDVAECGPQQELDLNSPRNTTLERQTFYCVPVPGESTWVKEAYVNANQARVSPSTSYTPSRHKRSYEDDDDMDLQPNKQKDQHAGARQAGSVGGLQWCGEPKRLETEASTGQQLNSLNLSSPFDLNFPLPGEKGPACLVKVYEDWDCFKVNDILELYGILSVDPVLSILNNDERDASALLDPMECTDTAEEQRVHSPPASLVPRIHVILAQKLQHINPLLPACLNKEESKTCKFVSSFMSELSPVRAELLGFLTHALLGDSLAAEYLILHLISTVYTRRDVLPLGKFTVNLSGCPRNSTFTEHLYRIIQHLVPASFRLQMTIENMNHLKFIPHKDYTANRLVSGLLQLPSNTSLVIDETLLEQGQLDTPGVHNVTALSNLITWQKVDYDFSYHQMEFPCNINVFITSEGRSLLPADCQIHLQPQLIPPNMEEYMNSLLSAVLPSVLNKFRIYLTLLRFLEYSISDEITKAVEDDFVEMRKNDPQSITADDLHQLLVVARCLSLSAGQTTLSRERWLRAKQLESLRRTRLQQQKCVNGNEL
active: vorinostat -0.415
inactive: [1] -0.01 | silmitasertib 0.028 | [2] -0.013 | entospletinib -0.007

KRR1 (UniProt Q13601)
inactive: [1] 0.013 | vorinostat 0.02 | silmitasertib 0.013 | [2] 0.101 | entospletinib 0.011

MAPKAPK2 (UniProt P49137)
UniProt P49137, sequence (P49137 whole entry, looked up): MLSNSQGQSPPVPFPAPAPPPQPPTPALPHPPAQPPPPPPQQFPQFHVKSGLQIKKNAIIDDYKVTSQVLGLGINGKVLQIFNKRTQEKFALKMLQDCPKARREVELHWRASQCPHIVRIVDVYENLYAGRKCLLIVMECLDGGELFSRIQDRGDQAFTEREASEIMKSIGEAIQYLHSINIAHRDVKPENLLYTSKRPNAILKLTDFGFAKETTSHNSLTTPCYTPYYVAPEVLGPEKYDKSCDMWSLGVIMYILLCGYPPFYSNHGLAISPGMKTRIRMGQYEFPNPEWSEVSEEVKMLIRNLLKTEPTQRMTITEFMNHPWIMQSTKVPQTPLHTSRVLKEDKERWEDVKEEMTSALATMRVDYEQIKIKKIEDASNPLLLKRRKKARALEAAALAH
active: vorinostat -0.36
inactive: [1] -0.019 | silmitasertib 0.072 | [2] -0.014 | entospletinib 0.04

LSG1 (UniProt Q9H089)
inactive: [1] -0.074 | vorinostat -0.052 | silmitasertib 0.043 | [2] 0.096 | entospletinib 0.139

KPNA4 (UniProt O00629)
UniProt O00629, sequence (O00629 whole entry, looked up): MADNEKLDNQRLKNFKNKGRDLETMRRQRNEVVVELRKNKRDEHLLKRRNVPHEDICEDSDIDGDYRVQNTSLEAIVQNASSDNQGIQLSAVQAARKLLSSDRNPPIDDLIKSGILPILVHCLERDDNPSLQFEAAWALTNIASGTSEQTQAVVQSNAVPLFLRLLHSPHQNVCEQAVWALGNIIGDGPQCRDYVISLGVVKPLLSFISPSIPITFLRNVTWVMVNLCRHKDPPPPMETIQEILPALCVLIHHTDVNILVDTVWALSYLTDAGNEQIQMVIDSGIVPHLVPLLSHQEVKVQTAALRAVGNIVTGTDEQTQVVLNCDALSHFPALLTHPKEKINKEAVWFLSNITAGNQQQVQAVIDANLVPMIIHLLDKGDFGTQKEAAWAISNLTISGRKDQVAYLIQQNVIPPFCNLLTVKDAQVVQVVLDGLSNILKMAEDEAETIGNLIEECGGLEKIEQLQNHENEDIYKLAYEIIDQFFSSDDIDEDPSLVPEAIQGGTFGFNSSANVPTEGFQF
inactive: [1] 0.006 | vorinostat 0.047 | silmitasertib 0.024 | [2] 0.02 | entospletinib 0.021

MAPK1 (UniProt P28482)
inactive: [1] -0.027 | vorinostat 0.039 | silmitasertib 0.042 | [2] -0.005 | entospletinib -0.039

MAPK3 (UniProt P27361)
UniProt P27361, sequence (P27361 whole entry, looked up): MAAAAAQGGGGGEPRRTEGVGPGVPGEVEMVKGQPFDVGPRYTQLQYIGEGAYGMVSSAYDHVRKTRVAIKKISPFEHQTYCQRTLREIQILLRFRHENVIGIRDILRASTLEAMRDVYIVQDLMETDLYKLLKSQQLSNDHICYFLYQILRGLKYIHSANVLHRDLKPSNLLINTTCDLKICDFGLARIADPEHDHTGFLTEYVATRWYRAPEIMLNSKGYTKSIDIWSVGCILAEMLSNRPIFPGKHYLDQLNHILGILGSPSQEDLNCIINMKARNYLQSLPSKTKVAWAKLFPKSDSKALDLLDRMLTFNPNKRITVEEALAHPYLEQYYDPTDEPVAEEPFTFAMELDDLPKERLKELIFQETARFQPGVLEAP
inactive: [1] -0.016 | vorinostat -0.005 | silmitasertib 0.02 | [2] 0.038 | entospletinib -0.013

MAP2K2 (UniProt P36507)
inactive: [1] -0.031 | vorinostat -0.088 | silmitasertib 0.099 | [2] 0.032 | entospletinib 0.04

LSS (UniProt P48449)
UniProt P48449, sequence (P48449 whole entry, looked up): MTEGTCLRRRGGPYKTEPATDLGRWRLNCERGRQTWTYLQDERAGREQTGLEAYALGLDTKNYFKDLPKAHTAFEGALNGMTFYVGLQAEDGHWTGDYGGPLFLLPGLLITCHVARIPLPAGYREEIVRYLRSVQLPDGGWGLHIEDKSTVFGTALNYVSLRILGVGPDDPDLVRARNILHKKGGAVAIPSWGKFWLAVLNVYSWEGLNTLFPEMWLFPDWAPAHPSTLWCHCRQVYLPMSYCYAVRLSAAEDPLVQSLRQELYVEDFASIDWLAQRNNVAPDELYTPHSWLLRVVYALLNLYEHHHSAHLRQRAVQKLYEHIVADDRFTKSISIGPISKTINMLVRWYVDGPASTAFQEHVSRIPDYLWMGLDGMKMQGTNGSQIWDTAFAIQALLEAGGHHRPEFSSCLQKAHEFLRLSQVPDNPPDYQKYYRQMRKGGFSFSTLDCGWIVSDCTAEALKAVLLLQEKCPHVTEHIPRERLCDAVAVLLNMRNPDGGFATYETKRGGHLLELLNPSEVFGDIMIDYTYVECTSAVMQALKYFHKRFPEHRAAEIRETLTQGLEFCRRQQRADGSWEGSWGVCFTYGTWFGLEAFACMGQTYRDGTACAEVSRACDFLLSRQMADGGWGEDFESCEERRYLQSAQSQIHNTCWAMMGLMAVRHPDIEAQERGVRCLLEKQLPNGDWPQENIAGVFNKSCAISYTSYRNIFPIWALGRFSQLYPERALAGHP
inactive: [1] -0.042 | vorinostat 0.049 | silmitasertib -0.039 | [2] -0.014 | entospletinib -0.043

KIF3C (UniProt O14782)
active: [1] 1.17
inactive: vorinostat -0.352 | silmitasertib 0.249 | [2] 0.074 | entospletinib 0.032

LRPPRC (UniProt H7C3W8)
inactive: [1] 0.792

MAST2 (UniProt Q6P0Q8)
inactive: [1] 0.062 | vorinostat -0.166 | silmitasertib 0.055 | [2] -0.013 | entospletinib -0.189

MRPL10 isoform 2 (UniProt Q7Z7H8)
inactive: [1] 0.005 | vorinostat 0.035 | silmitasertib -0.027 | [2] -0.027 | entospletinib -0.027

MCU (UniProt Q8NE86)
inactive: [1] -0.037 | vorinostat 0.04 | silmitasertib 0 | [2] -0.072 | entospletinib -0.016

METTL7A (UniProt Q9H8H3)
inactive: [1] 0.037 | vorinostat 0.017 | silmitasertib -0.053 | [2] 0.274 | entospletinib -0.001

MAT2B (UniProt Q9NZL9)
UniProt Q9NZL9, sequence (Q9NZL9 whole entry, looked up): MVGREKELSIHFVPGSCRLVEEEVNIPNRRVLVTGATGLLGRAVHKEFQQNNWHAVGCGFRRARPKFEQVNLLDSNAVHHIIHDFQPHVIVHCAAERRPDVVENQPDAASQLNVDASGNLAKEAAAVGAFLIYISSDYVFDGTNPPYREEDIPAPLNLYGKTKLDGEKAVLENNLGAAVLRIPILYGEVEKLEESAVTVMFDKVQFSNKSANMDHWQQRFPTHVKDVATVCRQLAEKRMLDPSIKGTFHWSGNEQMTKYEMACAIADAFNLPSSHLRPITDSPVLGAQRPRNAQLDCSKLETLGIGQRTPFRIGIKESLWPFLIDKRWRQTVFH
inactive: [1] 0.019 | vorinostat 0.103 | silmitasertib 0.005 | [2] 0.021 | entospletinib 0.024

MAPK14 (UniProt Q16539)
inactive: [1] -0.007 | vorinostat -0.294 | silmitasertib 0.279 | [2] 0.015 | entospletinib -0.005

MLXIP (UniProt Q9HAP2)
active: vorinostat -0.314
inactive: [1] 0.037 | silmitasertib 0.026 | [2] 0.079 | entospletinib 0.03

LAMP1 (UniProt P11279)
UniProt P11279, sequence (P11279 whole entry, looked up): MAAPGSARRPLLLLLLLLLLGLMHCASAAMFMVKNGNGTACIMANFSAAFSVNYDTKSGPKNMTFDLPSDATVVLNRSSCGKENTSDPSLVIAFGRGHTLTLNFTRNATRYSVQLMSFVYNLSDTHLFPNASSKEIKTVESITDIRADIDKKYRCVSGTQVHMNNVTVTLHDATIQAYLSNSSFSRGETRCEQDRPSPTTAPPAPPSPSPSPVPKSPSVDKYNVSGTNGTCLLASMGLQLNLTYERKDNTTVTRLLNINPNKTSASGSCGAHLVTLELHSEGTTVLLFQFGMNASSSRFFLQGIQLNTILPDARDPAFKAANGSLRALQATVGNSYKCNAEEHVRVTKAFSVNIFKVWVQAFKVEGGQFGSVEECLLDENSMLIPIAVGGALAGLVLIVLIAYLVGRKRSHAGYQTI
inactive: [1] 0.007 | vorinostat 0.095 | silmitasertib -0.009 | [2] -0.05 | entospletinib -0.004

MOCS1 isoform 8 (UniProt Q9NZB8)
inactive: [1] -0.1 | vorinostat 0.06 | silmitasertib -0.018 | [2] -0.111 | entospletinib -0.051

MAST4 (UniProt O15021)
inactive: [1] -0.073 | vorinostat -0.381 | silmitasertib 0.281 | [2] -0.025 | entospletinib 0.018

KRAS (UniProt P01116)
inactive: [1] 0.033 | vorinostat 0.129 | silmitasertib 0.022 | [2] -0.072 | entospletinib -0.021

KIF22 (UniProt Q14807)
inactive: [1] 0.069 | vorinostat 0.158 | silmitasertib -0.128 | [2] 0.156 | entospletinib 0.001

LTN1 isoform 3 (UniProt O94822)
inactive: [1] 0.057 | silmitasertib 0.04 | [2] 0.028 | entospletinib 0.034
active: vorinostat -0.58

LRWD1 (UniProt Q9UFC0)
UniProt Q9UFC0, sequence (Q9UFC0 whole entry, looked up): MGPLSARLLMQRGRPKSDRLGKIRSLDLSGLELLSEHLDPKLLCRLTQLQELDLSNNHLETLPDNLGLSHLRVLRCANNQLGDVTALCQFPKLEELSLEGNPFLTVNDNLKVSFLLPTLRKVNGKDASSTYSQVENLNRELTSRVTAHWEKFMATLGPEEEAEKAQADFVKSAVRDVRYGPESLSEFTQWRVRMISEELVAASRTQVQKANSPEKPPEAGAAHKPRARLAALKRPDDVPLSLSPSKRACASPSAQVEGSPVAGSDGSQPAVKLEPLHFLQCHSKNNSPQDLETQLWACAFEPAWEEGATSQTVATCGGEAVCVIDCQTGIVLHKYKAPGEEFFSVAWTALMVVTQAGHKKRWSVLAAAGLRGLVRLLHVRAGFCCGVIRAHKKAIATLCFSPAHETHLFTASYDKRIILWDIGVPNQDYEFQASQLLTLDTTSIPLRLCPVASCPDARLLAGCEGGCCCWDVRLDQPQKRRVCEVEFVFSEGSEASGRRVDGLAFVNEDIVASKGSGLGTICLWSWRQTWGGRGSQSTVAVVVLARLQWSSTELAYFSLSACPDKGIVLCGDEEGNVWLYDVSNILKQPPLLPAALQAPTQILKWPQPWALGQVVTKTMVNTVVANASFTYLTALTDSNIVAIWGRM
inactive: [1] -0.022 | silmitasertib -0.008 | [2] -0.011 | entospletinib 0.006
active: vorinostat -0.322

KRI1 (UniProt Q8N9T8)
inactive: [1] 0.085 | silmitasertib -0.023 | [2] -0.007 | entospletinib -0.07
active: vorinostat -0.285

KNOP1 (UniProt Q1ED39)
inactive: [1] 0.019 | vorinostat 0.063 | silmitasertib 0.005 | [2] 0.03 | entospletinib -0.035

MORC2 (UniProt Q9Y6X9)
inactive: [1] 0.014 | silmitasertib 0.103 | [2] -0.015 | entospletinib 0.013
active: vorinostat -0.328

LAP3 (UniProt P28838)
inactive: [1] 0.048 | vorinostat 0.082 | silmitasertib -0.104 | [2] 0.104 | entospletinib -0.008
